Data from the supplement of paper PMC10849652.
Targets with a hit are over-represented here; the source holds about 8,800 in all. About 0.5% of all pairs of compound and target were hits.

Compound: COC(=O)N[C@@H](C)CNc1nccc(-c2cn(C(C)C)nc2-c2cc(Cl)cc(NS(C)(=O)=O)c2F)n1 [encorafenib]
Assay: log2 fold change, soluble protein after heating vs DMSO (PISA); higher = thermal stabilisation; K562 lysate, 10 uM; active = over 0.2 and 3.5 SD of the protein, either way, in both replicates (recomputed)
Method in brief: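 K562 pellets were dounce-homogenised in PBS pH 7.4 with 1 mM MgCl2, and the crude extract at 1 mg/mL protein was treated with 10 μM compound for 30 min. Aliquots were heated for 3 min across 48°C-58°C, pooled, and brought to 0.5% NP-40 at 4°C; soluble protein was the supernatant after 21,000xg for 90 min. Soluble protein was quantified by TMTpro 16plex LC-MS/MS with channel sums equalised, and reported as log2 fold change in thermal stability against DMSO controls, with values from duplicates.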

Sequence of UniProt P08962 (P08962 whole entry, looked up): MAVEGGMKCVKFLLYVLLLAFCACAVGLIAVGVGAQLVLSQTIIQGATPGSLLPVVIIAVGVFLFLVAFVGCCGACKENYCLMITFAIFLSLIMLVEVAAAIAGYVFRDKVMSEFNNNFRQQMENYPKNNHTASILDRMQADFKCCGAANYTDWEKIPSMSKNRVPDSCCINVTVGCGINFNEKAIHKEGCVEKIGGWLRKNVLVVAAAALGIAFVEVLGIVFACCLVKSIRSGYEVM
Sequence of UniProt Q6P4E1 (Q6P4E1 whole entry, looked up): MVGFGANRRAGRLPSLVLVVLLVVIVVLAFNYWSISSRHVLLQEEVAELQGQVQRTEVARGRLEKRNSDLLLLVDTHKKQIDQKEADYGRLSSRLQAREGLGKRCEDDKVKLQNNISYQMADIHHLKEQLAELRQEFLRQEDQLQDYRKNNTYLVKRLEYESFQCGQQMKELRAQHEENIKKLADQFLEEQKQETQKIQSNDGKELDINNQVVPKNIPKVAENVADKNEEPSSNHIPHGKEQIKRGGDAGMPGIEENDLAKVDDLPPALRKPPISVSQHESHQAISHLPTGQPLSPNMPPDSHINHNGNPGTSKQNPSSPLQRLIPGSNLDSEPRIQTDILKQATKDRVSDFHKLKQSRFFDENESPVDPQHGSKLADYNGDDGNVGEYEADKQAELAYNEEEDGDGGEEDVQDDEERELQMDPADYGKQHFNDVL
Sequence of UniProt Q00535 (Q00535 whole entry, looked up): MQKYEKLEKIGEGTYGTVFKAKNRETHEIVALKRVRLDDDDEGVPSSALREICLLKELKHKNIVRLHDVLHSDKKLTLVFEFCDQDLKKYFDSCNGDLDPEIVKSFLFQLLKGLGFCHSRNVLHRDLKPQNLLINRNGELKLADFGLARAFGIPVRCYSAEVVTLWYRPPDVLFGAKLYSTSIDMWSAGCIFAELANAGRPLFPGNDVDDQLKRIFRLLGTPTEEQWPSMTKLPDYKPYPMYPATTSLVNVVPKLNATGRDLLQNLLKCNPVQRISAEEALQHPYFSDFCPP
Sequence of UniProt Q96ER9 (Q96ER9 whole entry, looked up): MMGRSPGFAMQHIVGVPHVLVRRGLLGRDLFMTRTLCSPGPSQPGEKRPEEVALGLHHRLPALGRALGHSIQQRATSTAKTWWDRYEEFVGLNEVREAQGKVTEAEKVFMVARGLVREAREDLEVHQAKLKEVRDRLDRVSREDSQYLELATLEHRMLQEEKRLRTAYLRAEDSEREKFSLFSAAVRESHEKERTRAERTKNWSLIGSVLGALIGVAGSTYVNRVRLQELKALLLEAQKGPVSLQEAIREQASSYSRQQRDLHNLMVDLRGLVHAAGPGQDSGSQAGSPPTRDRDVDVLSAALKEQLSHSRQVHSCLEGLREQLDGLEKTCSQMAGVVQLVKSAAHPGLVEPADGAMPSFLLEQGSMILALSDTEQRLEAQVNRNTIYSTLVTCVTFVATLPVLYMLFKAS
Sequence of UniProt P45973 (P45973 whole entry, looked up): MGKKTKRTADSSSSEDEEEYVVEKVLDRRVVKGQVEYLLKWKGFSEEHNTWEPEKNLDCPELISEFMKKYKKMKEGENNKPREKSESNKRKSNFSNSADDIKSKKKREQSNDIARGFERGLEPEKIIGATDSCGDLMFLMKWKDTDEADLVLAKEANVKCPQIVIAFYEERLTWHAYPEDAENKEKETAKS
Sequence of UniProt P04632 (P04632 whole entry, looked up): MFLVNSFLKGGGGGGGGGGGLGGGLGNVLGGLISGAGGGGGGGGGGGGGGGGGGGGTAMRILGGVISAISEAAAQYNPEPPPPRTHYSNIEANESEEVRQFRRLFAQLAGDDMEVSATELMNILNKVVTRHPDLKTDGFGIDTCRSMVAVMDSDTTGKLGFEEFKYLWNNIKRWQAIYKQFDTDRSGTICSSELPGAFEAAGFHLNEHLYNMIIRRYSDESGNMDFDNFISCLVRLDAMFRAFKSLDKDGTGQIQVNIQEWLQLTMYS
Sequence of UniProt Q9BXL7 (Q9BXL7 whole entry, looked up): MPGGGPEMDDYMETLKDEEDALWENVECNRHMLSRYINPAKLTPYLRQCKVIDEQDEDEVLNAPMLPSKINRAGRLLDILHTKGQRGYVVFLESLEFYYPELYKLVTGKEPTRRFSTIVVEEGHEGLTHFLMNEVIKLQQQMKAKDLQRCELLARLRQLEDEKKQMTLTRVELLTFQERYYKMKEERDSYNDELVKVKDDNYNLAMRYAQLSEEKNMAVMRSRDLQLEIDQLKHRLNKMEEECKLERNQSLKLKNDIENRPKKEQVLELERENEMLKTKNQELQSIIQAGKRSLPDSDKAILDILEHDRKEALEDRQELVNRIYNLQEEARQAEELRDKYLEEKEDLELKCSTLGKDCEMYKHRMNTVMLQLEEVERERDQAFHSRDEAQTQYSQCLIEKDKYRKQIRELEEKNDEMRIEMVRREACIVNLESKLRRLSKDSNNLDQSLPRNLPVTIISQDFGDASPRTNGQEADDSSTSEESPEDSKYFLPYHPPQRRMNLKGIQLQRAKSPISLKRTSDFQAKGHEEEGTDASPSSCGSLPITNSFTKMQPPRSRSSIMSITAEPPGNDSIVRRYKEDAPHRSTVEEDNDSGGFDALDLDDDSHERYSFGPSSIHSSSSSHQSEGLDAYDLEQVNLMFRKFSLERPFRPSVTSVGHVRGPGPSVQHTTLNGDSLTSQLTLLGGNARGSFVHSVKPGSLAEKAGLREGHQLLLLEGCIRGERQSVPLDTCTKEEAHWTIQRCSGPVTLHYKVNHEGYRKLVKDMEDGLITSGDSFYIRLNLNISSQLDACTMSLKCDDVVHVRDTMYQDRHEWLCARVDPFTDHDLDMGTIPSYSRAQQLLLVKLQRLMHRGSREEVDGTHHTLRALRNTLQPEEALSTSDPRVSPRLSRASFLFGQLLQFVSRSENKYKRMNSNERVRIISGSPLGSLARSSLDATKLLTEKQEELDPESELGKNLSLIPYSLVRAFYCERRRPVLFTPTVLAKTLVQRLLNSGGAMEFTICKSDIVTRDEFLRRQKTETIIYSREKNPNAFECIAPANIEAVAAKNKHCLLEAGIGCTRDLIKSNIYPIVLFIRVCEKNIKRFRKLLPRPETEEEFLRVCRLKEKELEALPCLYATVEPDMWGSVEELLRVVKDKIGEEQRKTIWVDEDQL
Sequence of UniProt Q8N4J0 (Q8N4J0 whole entry, looked up): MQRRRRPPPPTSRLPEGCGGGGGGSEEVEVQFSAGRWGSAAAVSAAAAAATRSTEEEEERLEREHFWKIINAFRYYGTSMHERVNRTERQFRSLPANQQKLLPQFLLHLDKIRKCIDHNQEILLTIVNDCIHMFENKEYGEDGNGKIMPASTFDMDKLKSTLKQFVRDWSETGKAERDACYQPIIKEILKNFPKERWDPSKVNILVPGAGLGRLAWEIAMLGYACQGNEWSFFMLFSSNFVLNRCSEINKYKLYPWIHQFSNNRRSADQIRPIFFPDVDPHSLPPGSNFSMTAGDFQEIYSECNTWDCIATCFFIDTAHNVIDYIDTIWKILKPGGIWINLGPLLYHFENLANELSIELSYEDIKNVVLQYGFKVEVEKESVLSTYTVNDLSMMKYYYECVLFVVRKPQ
Sequence of UniProt Q86WJ1 (Q86WJ1 whole entry, looked up): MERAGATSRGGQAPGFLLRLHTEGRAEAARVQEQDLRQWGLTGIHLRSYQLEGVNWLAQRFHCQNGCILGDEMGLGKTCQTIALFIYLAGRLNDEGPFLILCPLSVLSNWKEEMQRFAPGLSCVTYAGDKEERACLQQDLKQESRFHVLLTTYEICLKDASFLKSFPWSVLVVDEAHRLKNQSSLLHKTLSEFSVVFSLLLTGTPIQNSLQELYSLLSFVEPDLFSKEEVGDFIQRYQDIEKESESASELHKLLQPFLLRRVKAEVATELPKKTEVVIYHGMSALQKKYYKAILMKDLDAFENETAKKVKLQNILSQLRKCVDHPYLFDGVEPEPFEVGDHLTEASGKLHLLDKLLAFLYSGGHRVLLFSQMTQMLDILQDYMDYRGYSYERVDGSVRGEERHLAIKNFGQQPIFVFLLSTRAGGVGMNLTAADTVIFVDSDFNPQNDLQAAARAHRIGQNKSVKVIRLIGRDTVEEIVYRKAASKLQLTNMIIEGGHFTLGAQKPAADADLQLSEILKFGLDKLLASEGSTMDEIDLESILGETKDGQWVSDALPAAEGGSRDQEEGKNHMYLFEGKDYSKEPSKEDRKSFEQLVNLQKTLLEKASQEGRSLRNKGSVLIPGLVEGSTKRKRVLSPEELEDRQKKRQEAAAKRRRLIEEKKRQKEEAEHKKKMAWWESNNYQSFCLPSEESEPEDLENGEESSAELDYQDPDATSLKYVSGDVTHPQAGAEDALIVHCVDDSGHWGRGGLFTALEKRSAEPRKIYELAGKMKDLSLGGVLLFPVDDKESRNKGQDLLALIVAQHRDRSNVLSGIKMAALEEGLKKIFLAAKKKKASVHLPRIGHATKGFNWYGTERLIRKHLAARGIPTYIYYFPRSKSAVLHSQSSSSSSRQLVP
Sequence of UniProt Q9UL45 (Q9UL45 whole entry, looked up): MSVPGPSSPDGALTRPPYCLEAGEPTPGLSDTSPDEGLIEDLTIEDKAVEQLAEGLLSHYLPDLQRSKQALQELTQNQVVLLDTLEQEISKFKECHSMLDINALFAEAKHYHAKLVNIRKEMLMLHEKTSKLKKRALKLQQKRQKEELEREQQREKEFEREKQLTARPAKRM
Sequence of UniProt P33681 (P33681 whole entry, looked up): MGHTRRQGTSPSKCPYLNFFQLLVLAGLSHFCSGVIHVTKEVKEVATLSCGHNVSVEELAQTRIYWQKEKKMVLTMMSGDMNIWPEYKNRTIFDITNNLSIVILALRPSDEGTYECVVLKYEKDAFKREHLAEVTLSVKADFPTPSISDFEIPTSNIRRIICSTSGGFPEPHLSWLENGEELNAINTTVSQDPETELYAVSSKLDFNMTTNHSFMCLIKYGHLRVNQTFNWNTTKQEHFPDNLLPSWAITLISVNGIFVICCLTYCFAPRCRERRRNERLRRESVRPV
Sequence of UniProt Q8TCD1 (Q8TCD1 whole entry, looked up): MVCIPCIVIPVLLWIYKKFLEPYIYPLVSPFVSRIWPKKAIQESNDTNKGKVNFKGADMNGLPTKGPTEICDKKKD
Sequence of UniProt A8MTT3 (A8MTT3 whole entry, looked up): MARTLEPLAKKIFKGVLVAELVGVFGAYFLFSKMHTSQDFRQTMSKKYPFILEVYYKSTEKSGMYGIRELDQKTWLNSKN

log2 fold change, inactive:
CEBPZOS (UniProt A8MTT3) 0.064
CDKN1C (UniProt P49918) -0.037
BCKDHB (UniProt P21953) -0.074
CD80 (UniProt P33681) 0.016
BNIP1 (UniProt Q12981) 0.095
CCNK isoform 4 (UniProt O75909) 0.017
CBX5 (UniProt P45973) -0.035
BCORL1 isoform 3 (UniProt Q5H9F3) 0.022
C18orf32 (UniProt Q8TCD1) 0.168
BRD2 isoform 2 (UniProt P25440) 0.084
CDK5 (UniProt Q00535) 0.024
CEP120 (UniProt Q8N960) 0.065
BLOC1S6 (UniProt Q9UL45) 0.147
BMS1 (UniProt Q14692) 0.075
ATR (UniProt Q13535) 0.045
CARNMT1 (UniProt Q8N4J0) 0.051
CDC7 (UniProt O00311) 0.011
CARD11 (UniProt Q9BXL7) -0.021
BRD4 (UniProt O60885) 0
CAPNS1 (UniProt P04632) 0.022
CDC25C (UniProt P30307) 0.078
CASC4 (UniProt Q6P4E1) 0.128
CCNB1 (UniProt P14635) 0.029
BTAF1 (UniProt O14981) 0.021
CCDC51 (UniProt Q96ER9) -0.008
ATM (UniProt Q13315) -0.031
CDC42BPA isoform 6 (UniProt Q5VT25) 0.017
CDK11B (UniProt P21127) -0.012
CENPQ (UniProt Q7L2Z9) 0.169
CEPT1 (UniProt Q9Y6K0) 0.019
CD63 (UniProt P08962) 0.046
CHAC2 (UniProt Q8WUX2) 0.06
C3 (UniProt P01024) 0
CHCHD4 isoform 2 (UniProt Q8N4Q1) 0.062
CHD1L (UniProt Q86WJ1) 0.013
CCDC22 (UniProt O60826) 0.031
C2CD5 isoform 3 (UniProt Q86YS7) 0.054

log2 fold change, active:
BRAF (UniProt P15056) 0.984
